Source: PubChem BioAssay
Results filed as inconclusive are left out. Activity calls are given as the source filed them.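 The calls were made as follows, unless noted: active = normalized viability below 100% at a tested concentration; inactive = the rest.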

Experiments:
[1] = growth inhibition of DIPG glioma cells, dose response, cell-based, SU-DIPG-XVII, MIPE5.0, CellTiter-Glo, qHTS (AID 1347060; cut-off not given, nearly all actives have AC50 up to about 26 µM;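 also: cells exposed to compound for 48 hours before viability readout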); conditions: SU-DIPG-XVII viability, CellTiter-Glo ATP luminescence
[2] = growth inhibition of DIPG glioma cells, dose response, cell-based, SU-DIPG-XIII, MIPE4.0, CellTiter-Glo, qHTS (AID 1347061; cut-off not given, nearly all actives have AC50 up to about 37 µM;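 also: cells exposed to compound for 48 hours before readout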); conditions: SU-DIPG-XIII viability, CellTiter-Glo ATP luminescence
[3] = growth inhibition of DIPG glioma cells, dose response, cell-based, JHH-DIPG-1, MIPE4.0, CellTiter-Glo, qHTS (AID 1347062; cut-off not given, nearly all actives have AC50 up to about 27 µM;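 also: cells exposed to compound for two days before readout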); conditions: JHH-DIPG-1 viability, CellTiter-Glo ATP luminescence
[4] = growth inhibition of DIPG glioma cells, dose response, cell-based, SU-DIPG-IV, MIPE4.0, CellTiter-Glo, qHTS (AID 1347063; cut-off not given, nearly all actives have AC50 up to about 30 µM;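 also: compound exposure lasted 48 hours before the viability readout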); conditions: SU-DIPG-IV viability, CellTiter-Glo ATP luminescence
[5] = growth inhibition of DIPG glioma cells, dose response, cell-based, SU-DIPG-XIII, MIPE5.0, CellTiter-Glo, qHTS (AID 1347064; cut-off not given, nearly all actives have AC50 up to about 23 µM;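 also: cells exposed to compound for 48 hours before the viability read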); conditions: SU-DIPG-XIII viability, CellTiter-Glo ATP luminescence
[6] = viability loss in pontine glioma line – cell-based, SU-DIPG-XXV, MIPE5.0, CellTiter-Glo, qHTS, dose response (AID 1347065; cut-off not given, nearly all actives have AC50 up to about 26 µM;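 also: cells exposed to compound for 48 hours before ATP readout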); conditions: CellTiter-Glo ATP luminescence
[7] = SU-DIPG-VI glioma cell viability, MIPE4.0 library, CellTiter-Glo luminescence, qHTS (AID 1347066; cut-off not given, nearly all actives have AC50 up to about 30 µM;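 also: cells exposed to compound for 48 hours before readout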); conditions: CellTiter-Glo ATP luminescence
[8] = JHH-DIPG-1 glioma cell viability, MIPE5.0 library, CellTiter-Glo luminescence, qHTS (AID 1347067; cut-off not given, nearly all actives have AC50 up to about 26 µM;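 also: cells exposed to compound for 48 hours before readout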); conditions: JHH-DIPG-1 glioma viability, CellTiter-Glo ATP luminescence
[9] = SU-DIPG-XXV glioma cell viability, MIPE5.0 library, qHTS (AID 1347068; cut-off not given, nearly all actives have IC50 up to about 30 µM;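 also: cells exposed to compound for 48 hours before viability readout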)
[10] = sensitizers of A549 cells to miR-34 induction, primary screen, imaging, A549 dox-inducible miR-34, nuclei and caspase counts (AID 1347080;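 active = compounds whose cell count with miR-34 switched on is under 0.7 times the count with it off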); conditions: A549 miR-34 inducible, Hoechst nuclei count, 48 h
[11] = modifiers of HSF1 nuclear foci, imaging, Selleck Cancer Library (AID 1347162; in the data active = plate-normalised HSF1 focus index below about 0.46); conditions: human cells, at 10 µM; SSMD: measured here: HSF1 foci SSMD mean; cell count: measured here: cell number; plate-normalised HSF1 focus index: stronger effect = lower value
[12] = survival rescue of mitochondrial mutant cells in low glucose, primary screen, MELAS cybrids, Rieske KO mouse fibroblasts, CellTiter-Glo (AID 1508586;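 active = mean z-score across replicates of 1.96 or higher in either the MELAS or the Rieske mutant cell line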;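 also: z relative to plate mean and SD of compound and empty wells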)
[13] = ovarian cancer cell viability with rucaparib, profiling panel, oncology-focused library, rucaparib conditional (AID 1508598); conditions: patient-derived ovarian cancer cells, CellTiter-Glo viability, 144 h, stronger effect = lower value

Nc1cc(C(F)(F)F)c(-c2cc(N3CCOCC3)nc(N3CCOCC3)n2)cn1
1810: cell count ([10]; measured here: total cells without miR-34 induction)
inactive: fold change ([10]; stronger effect = lower value, cell number ratio, induced over uninduced) 0.829 | plate-normalised HSF1 focus index [11] 0.897 | viability ([13]; at 0.000305 µM, OCI-C5x cells, with rucaparib 10 µM, 100% = cells with rucaparib alone) 103% | viability ([13]; at 0.000305 µM, OCI-C5x cells, without rucaparib) 125% | viability ([13]; at 0.000305 µM, OCI-P5x cells, with rucaparib 20 µM, 100% = cells with rucaparib alone) 104% | viability ([13]; at 0.000305 µM, OCI-P5x cells, without rucaparib) 106% | viability ([13]; at 0.00122 µM, OCI-C5x cells, with rucaparib 10 µM, 100% = cells with rucaparib alone) 103% | viability ([13]; at 0.00122 µM, OCI-C5x cells, without rucaparib) 120% | viability ([13]; at 0.00122 µM, OCI-P5x cells, without rucaparib) 114% | viability ([13]; at 0.00488 µM, OCI-C5x cells, with rucaparib 10 µM, 100% = cells with rucaparib alone) 112% | viability ([13]; at 0.00488 µM, OCI-C5x cells, without rucaparib) 141% | viability ([13]; at 0.00488 µM, OCI-P5x cells, with rucaparib 20 µM, 100% = cells with rucaparib alone) 103% | viability ([13]; at 0.00488 µM, OCI-P5x cells, without rucaparib) 107% | viability ([13]; at 0.0195 µM, OCI-C5x cells, with rucaparib 10 µM, 100% = cells with rucaparib alone) 104% | viability ([13]; at 0.0195 µM, OCI-C5x cells, without rucaparib) 117% | viability ([13]; at 0.0195 µM, OCI-P5x cells, with rucaparib 20 µM, 100% = cells with rucaparib alone) 100% | viability ([13]; at 0.0195 µM, OCI-P5x cells, without rucaparib) 110% | viability ([13]; at 0.0781 µM, OCI-C5x cells, with rucaparib 10 µM, 100% = cells with rucaparib alone) 120% | viability ([13]; at 0.0781 µM, OCI-C5x cells, without rucaparib) 121% | viability ([13]; at 0.0781 µM, OCI-P5x cells, with rucaparib 20 µM, 100% = cells with rucaparib alone) 104% | viability ([13]; at 0.0781 µM, OCI-P5x cells, without rucaparib) 102% | viability ([13]; at 0.313 µM, OCI-C5x cells, without rucaparib) 124%
1.1: fold change ([10]; measured here: relative caspase fold change +Dox/-Dox)
7440: cell count [11]
-2.21: z-score ([12]; Rieske KO mouse fibroblast survival, CellTiter-Glo 72 h)
1500: cell count ([10]; measured here: total cells with miR-34 induction, stronger effect = lower value)
active: AC50 [1] 2950 nM | AC50 [2] 6620 nM | AC50 [3] 2090 nM | AC50 [4] 332 nM | AC50 [5] 2950 nM | AC50 [6] 934 nM | AC50 [7] 1480 nM | AC50 [8] 1480 nM | IC50 [9] 3720 nM | z-score ([12]; MELAS cybrid survival, CellTiter-Glo 48 h, stronger effect = higher value) 2.94 | viability ([13]; at 0.00122 µM, OCI-P5x cells, with rucaparib 20 µM, 100% = cells with rucaparib alone) 98.2% | viability ([13]; at 0.313 µM, OCI-C5x cells, with rucaparib 10 µM, 100% = cells with rucaparib alone) 93.6% | viability ([13]; at 0.313 µM, OCI-P5x cells, with rucaparib 20 µM, 100% = cells with rucaparib alone) 87.5% | viability ([13]; at 0.313 µM, OCI-P5x cells, without rucaparib) 92.9% | viability ([13]; at 1.25 µM, OCI-C5x cells, with rucaparib 10 µM, 100% = cells with rucaparib alone) 71.8% | viability ([13]; at 1.25 µM, OCI-C5x cells, without rucaparib) 80.8% | viability ([13]; at 1.25 µM, OCI-P5x cells, with rucaparib 20 µM, 100% = cells with rucaparib alone) 69.7% | viability ([13]; at 1.25 µM, OCI-P5x cells, without rucaparib) 51.3% | viability ([13]; at 5 µM, OCI-C5x cells, with rucaparib 10 µM, 100% = cells with rucaparib alone) 31.4% | viability ([13]; at 5 µM, OCI-C5x cells, without rucaparib) 25.1% | viability ([13]; at 5 µM, OCI-P5x cells, with rucaparib 20 µM, 100% = cells with rucaparib alone) 26.6% | viability ([13]; at 5 µM, OCI-P5x cells, without rucaparib) 12.2%
-2.85: SSMD [11]
